How the values were obtained:
Assay in all cases: DAPPL (digital affinity profiling via proximity ligation, sequencing); 10 mM Tris-HCl pH 7.5, 50 mM NaCl, 1 mM DTT, 4% glycerol, room temperature, 30 min; GST-TFs on glutathione beads, 16-mer random dsDNA library, 0.1% formaldehyde crosslink after washing; high values mean tight binding
Conditions in all cases: protein: recombinant; tags: N-terminal GST; dsDNA, one strand shown
FLI1 = biological target: T1, FLI1 (Homo sapiens, UniProt Q01543 1-452)
T1 sequence: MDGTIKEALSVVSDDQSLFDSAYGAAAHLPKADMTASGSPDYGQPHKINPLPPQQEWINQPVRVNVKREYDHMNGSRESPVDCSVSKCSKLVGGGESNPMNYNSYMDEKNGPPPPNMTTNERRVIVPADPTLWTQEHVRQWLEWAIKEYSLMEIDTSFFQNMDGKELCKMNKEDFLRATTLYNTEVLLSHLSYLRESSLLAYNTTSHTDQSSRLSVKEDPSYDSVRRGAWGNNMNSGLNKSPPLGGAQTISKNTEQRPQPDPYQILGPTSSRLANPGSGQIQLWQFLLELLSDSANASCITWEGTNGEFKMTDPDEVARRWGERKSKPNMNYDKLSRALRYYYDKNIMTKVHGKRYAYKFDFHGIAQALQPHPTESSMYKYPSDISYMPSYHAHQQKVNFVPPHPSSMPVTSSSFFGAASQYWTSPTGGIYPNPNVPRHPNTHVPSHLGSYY
In short: (§1)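 Human transcription factors were made in yeast as GST fusions, captured on glutathione beads and barcoded with DNA. With a tag-only sample included, the pool was incubated with 200 nmole of a random double-stranded 16-mer DNA library in Tris/NaCl/DTT/glycerol buffer at room temperature for 30 min, then crosslinked with 0.1% formaldehyde after washing, ligated by proximity, amplified and sequenced. For binding signal, each hexamer's read frequency for a factor is divided by its frequency for the tag-only sample.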

ELK1 = biological target: T2, ELK1 (Homo sapiens, UniProt P19419 1-428)
T2 sequence: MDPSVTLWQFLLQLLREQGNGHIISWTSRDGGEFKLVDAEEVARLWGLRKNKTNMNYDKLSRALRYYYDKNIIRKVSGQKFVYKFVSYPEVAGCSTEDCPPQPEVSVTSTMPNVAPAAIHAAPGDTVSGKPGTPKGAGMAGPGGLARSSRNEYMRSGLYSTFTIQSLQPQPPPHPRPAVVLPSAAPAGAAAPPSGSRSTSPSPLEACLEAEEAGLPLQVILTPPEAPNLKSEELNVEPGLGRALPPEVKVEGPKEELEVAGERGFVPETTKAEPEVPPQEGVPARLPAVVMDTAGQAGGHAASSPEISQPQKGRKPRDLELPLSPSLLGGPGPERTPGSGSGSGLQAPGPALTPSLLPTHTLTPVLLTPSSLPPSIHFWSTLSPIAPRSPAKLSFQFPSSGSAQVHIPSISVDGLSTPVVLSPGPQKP
In short: as §1

GABPA = biological target: T3, GABPA (Homo sapiens, UniProt Q06546 1-454)
T3 sequence: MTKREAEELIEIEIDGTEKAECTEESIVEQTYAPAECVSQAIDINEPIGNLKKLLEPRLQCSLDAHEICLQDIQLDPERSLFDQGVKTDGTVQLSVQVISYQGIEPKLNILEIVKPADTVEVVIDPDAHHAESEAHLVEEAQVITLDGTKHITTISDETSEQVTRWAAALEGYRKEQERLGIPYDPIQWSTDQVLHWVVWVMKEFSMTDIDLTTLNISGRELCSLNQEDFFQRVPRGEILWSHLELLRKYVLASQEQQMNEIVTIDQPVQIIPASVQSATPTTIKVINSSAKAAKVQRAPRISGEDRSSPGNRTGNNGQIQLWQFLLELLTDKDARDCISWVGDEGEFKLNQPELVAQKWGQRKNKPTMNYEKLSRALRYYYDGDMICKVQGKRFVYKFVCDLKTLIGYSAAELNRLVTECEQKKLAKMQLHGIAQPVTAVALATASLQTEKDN
In short: as §1

ERG = biological target: T4, ERG (Homo sapiens, UniProt P11308 1-479)
T4 sequence: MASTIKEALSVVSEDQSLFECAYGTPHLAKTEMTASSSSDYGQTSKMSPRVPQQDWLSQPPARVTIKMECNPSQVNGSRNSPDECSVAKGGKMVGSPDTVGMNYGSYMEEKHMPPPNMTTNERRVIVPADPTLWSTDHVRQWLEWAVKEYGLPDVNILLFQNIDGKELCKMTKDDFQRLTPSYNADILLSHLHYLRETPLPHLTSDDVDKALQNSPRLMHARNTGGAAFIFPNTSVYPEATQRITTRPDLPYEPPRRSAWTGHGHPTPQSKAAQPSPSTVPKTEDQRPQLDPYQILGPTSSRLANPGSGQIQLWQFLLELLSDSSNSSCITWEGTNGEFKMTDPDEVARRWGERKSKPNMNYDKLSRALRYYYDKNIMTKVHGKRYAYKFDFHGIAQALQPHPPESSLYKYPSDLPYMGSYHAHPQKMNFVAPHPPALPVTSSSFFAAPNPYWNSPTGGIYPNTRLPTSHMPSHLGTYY
In short: as §1

ELF1 = ELF1 (Homo sapiens, UniProt P32519 1-619)
In short: as §1

EHF = biological target: T5, EHF (Homo sapiens, UniProt Q9NZC4 1-300)
T5 sequence: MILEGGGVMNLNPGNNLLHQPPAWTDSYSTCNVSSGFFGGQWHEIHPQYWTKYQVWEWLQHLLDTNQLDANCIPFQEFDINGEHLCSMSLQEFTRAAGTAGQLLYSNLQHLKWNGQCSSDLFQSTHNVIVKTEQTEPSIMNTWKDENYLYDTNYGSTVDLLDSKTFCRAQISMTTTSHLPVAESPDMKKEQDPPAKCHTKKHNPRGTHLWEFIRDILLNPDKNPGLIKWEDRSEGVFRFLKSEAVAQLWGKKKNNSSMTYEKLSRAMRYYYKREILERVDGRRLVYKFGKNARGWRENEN
In short: as §1

SPI1 = SPI1 (Homo sapiens, UniProt P17947 1-270)
In short: as §1

SPIB = SPIB (Homo sapiens, UniProt Q01892 1-262)
In short: as §1

ELK3 = biological target: T6, ELK3 (Homo sapiens, UniProt P41970 1-407)
T6 sequence: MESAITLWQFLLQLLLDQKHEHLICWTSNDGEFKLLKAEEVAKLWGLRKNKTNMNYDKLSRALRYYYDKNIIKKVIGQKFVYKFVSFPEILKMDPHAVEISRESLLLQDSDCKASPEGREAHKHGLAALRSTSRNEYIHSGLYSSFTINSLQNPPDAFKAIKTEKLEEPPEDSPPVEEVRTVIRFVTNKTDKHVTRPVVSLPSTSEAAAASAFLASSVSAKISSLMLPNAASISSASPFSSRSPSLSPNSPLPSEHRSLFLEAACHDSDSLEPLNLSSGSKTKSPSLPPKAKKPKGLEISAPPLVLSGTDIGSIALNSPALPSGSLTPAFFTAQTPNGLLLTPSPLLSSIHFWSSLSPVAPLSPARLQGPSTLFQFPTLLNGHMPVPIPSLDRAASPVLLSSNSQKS
In short: as §1

Chain of ELF1 (P32519 whole entry): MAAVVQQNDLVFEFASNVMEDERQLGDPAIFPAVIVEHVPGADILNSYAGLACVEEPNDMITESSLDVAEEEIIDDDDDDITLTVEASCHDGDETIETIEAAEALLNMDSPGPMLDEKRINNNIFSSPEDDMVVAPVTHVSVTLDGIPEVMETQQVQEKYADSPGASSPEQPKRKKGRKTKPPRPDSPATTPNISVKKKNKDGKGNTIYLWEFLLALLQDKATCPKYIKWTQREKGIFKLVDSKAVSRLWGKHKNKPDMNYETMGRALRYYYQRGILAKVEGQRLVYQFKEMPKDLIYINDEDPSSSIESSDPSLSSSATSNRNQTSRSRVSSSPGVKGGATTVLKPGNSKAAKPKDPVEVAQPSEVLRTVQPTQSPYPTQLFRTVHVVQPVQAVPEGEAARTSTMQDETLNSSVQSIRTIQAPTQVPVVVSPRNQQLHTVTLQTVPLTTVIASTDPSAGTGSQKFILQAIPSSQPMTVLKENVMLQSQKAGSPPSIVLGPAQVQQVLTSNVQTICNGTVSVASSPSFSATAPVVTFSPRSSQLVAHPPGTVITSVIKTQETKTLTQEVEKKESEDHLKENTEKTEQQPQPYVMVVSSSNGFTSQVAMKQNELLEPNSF
Chain of SPIB (Q01892 whole entry): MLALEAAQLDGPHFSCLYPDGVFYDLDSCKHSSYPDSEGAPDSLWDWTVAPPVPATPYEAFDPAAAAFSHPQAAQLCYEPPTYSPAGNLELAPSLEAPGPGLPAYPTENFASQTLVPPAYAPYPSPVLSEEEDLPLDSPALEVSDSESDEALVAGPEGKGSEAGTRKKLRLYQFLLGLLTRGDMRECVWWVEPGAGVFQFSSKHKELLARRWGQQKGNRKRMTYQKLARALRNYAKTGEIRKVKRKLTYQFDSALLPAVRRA

| Sequence | binding signal (FLI1) | binding signal (ELK1) | binding signal (GABPA) | binding signal (ERG) | binding signal (ELF1) | binding signal (EHF) | binding signal (SPI1) | binding signal (SPIB) | binding signal (ELK3) |
| --- | --- | --- | --- | --- | --- | --- | --- | --- | --- |
| TAAGTA | 1.21 fold enrichment (6-mer frequency, TF over GST control) | 1.26 fold enrichment (6-mer frequency, TF over GST control) | 1.28 fold enrichment (6-mer frequency, TF over GST control) | 1.22 fold enrichment (6-mer frequency, TF over GST control) | 1.24 fold enrichment (6-mer frequency, TF over GST control) | 1.19 fold enrichment (6-mer frequency, TF over GST control) | 1.16 fold enrichment (6-mer frequency, TF over GST control) | 1.22 fold enrichment (6-mer frequency, TF over GST control) | 1.22 fold enrichment (6-mer frequency, TF over GST control) |
| ATAGAA | 1.02 fold enrichment (6-mer frequency, TF over GST control) | 1.04 fold enrichment (6-mer frequency, TF over GST control) | 1.04 fold enrichment (6-mer frequency, TF over GST control) | 1.06 fold enrichment (6-mer frequency, TF over GST control) | 1.05 fold enrichment (6-mer frequency, TF over GST control) | 1.07 fold enrichment (6-mer frequency, TF over GST control) | 1.16 fold enrichment (6-mer frequency, TF over GST control) | 1.08 fold enrichment (6-mer frequency, TF over GST control) | 1.13 fold enrichment (6-mer frequency, TF over GST control) |
| CCCTTC | 1.55 fold enrichment (6-mer frequency, TF over GST control) | 1.55 fold enrichment (6-mer frequency, TF over GST control) | 1.39 fold enrichment (6-mer frequency, TF over GST control) | 1.48 fold enrichment (6-mer frequency, TF over GST control) | 1.45 fold enrichment (6-mer frequency, TF over GST control) | 1.52 fold enrichment (6-mer frequency, TF over GST control) | 1.52 fold enrichment (6-mer frequency, TF over GST control) | 1.56 fold enrichment (6-mer frequency, TF over GST control) | 1.44 fold enrichment (6-mer frequency, TF over GST control) |
| CTCCTT | 1.92 fold enrichment (6-mer frequency, TF over GST control) | 1.72 fold enrichment (6-mer frequency, TF over GST control) | 1.7 fold enrichment (6-mer frequency, TF over GST control) | 1.82 fold enrichment (6-mer frequency, TF over GST control) | 1.94 fold enrichment (6-mer frequency, TF over GST control) | 1.64 fold enrichment (6-mer frequency, TF over GST control) | 1.71 fold enrichment (6-mer frequency, TF over GST control) | 1.82 fold enrichment (6-mer frequency, TF over GST control) | 1.65 fold enrichment (6-mer frequency, TF over GST control) |
| CTTATA | 1.3 fold enrichment (6-mer frequency, TF over GST control) | 1.33 fold enrichment (6-mer frequency, TF over GST control) | 1.41 fold enrichment (6-mer frequency, TF over GST control) | 1.28 fold enrichment (6-mer frequency, TF over GST control) | 1.33 fold enrichment (6-mer frequency, TF over GST control) | 1.4 fold enrichment (6-mer frequency, TF over GST control) | 1.43 fold enrichment (6-mer frequency, TF over GST control) | 1.39 fold enrichment (6-mer frequency, TF over GST control) | 1.29 fold enrichment (6-mer frequency, TF over GST control) |
| TGTGCT | 1.13 fold enrichment (6-mer frequency, TF over GST control) | 1.23 fold enrichment (6-mer frequency, TF over GST control) | 1.24 fold enrichment (6-mer frequency, TF over GST control) | 1.23 fold enrichment (6-mer frequency, TF over GST control) | 1.2 fold enrichment (6-mer frequency, TF over GST control) | 1.11 fold enrichment (6-mer frequency, TF over GST control) | 1.24 fold enrichment (6-mer frequency, TF over GST control) | 1.14 fold enrichment (6-mer frequency, TF over GST control) | 1.16 fold enrichment (6-mer frequency, TF over GST control) |
| ATATCT | 1.25 fold enrichment (6-mer frequency, TF over GST control) | 1.19 fold enrichment (6-mer frequency, TF over GST control) | 1.26 fold enrichment (6-mer frequency, TF over GST control) | 1.21 fold enrichment (6-mer frequency, TF over GST control) | 1.21 fold enrichment (6-mer frequency, TF over GST control) | 1.17 fold enrichment (6-mer frequency, TF over GST control) | 1.16 fold enrichment (6-mer frequency, TF over GST control) | 1.21 fold enrichment (6-mer frequency, TF over GST control) | 1.15 fold enrichment (6-mer frequency, TF over GST control) |

Source: article PMC7862700, “An all-to-all approach to the identification of sequence-specific readers for epigenetic DNA modifications on cytosine”
